# Reference: PubChem BioAssay AID1159580 (chemical genetic matrix, 2015)
# Out of some 5,500 compounds screened, about 2,000 (36%) were called active. Roughly 18% stayed inconclusive and do not appear here. The list shows a part of the results. Values without a mark were called inactive. No stated cut-off is given here; in the data, active means normalized growth mostly below about 0.91 (no sharp cut-off); inconclusive means no clear call, values can overlap the other calls; inactive means mostly above about 0.92.
# Test: chemical genetic growth profiling, strain panel (AID 1159580);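 further: tested at 20 µM; growth read once vehicle control cultures reached saturation at 30 °C; 1 = growth at the plate median or of vehicle wells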
# Settings: S. cerevisiae deletion strains, growth OD
# [1] = locus YAL013W, strain DEP1, stronger effect = lower value
# [2] = locus YGR078C, strain PAC10, stronger effect = lower value
# [3] = locus YMR263W, strain SAP30, stronger effect = lower value
# [4] = locus YNL322C, strain KRE1, stronger effect = lower value
# [5] = locus YAL040C, strain CLN3, stronger effect = lower value
# [6] = locus YCL061C, strain MRC1 (second series), stronger effect = lower value
# [7] = locus YDR363W, strain ESC2, stronger effect = lower value
# [8] = locus YER002W, strain NOP16, stronger effect = lower value
# [9] = locus YNL175C, strain NOP13, stronger effect = lower value
# [10] = locus YNL197C, strain WHI3, stronger effect = lower value
# [11] = locus YNL224C, strain SQS1, stronger effect = lower value
# [12] = locus YOR083W, strain WHI5 (second series), stronger effect = lower value
compound,measurement,setting,value
CC(Cc1ccc(O)c(O)c1)C(C)Cc1ccc(O)c(O)c1 (configuration not stated),normalized growth,[1],0.625 (active)
same,normalized growth,"locus YBR021W, strain FUR4, stronger effect = lower value",0.952
same,normalized growth,"locus YBR229C, strain ROT2, stronger effect = lower value",0.909 (active)
same,normalized growth,"locus YCL029C, strain bik1, stronger effect = lower value",0.916
same,normalized growth,"locus YDL035C, strain GPR1, stronger effect = lower value",0.774 (active)
same,normalized growth,"locus YDL074C, strain BRE1, stronger effect = lower value",0.48 (active)
same,normalized growth,"locus YDL101C, strain DUN1, stronger effect = lower value",0.522 (active)
same,normalized growth,"locus YDL185W, strain tfp1, stronger effect = lower value",0.995
same,normalized growth,"locus YDL192W, strain arf1, stronger effect = lower value",0.896 (active)
same,normalized growth,"locus YDR101C, strain arx1, stronger effect = lower value",0.939
same,normalized growth,"locus YDR162C, strain NBP2, stronger effect = lower value",0.428 (active)
same,normalized growth,"locus YDR318W, strain mcm21, stronger effect = lower value",0.955
same,normalized growth,"locus YDR388W, stronger effect = lower value",0.895 (active)
same,normalized growth,"locus YDR502C, strain sam2, stronger effect = lower value",0.813 (active)
same,normalized growth,"locus YEL061C, strain CIN8, stronger effect = lower value",0.681 (active)
same,normalized growth,"locus YER110C, stronger effect = lower value",0.988
same,normalized growth,"locus YER155C, strain BEM2, stronger effect = lower value",0.756 (active)
same,normalized growth,"locus YER167W, strain BCK2, stronger effect = lower value",0.957
same,normalized growth,"locus YGL078C, strain dbp3, stronger effect = lower value",0.999
same,normalized growth,"locus YGL086W, strain mad1, stronger effect = lower value",0.909 (active)
same,normalized growth,"locus YGL248W, strain PDE1, stronger effect = lower value",0.814 (active)
same,normalized growth,[2],0.818 (active)
same,normalized growth,"locus YGR135W, strain pre9, stronger effect = lower value",0.854 (active)
same,normalized growth,"locus YGR229C, strain SMI1, stronger effect = lower value",0.419 (active)
same,normalized growth,"locus YGR252W, strain gcn5, stronger effect = lower value",0.792
same,normalized growth,"locus YHR030C, strain SLT2, stronger effect = lower value",0.87 (active)
same,normalized growth,"locus YHR079C, strain IRE1 (second series), stronger effect = lower value",0.904 (active)
same,normalized growth,"locus YHR094C, strain hxt1, stronger effect = lower value",1.01
same,normalized growth,"locus YHR129C, strain ARP1, stronger effect = lower value",0.73 (active)
same,normalized growth,"locus YHR200W, strain rpn10, stronger effect = lower value",0.964
same,normalized growth,"locus YIL066C, strain RNR3, stronger effect = lower value",0.61 (active)
same,normalized growth,"locus YIL073C, strain SPO22, stronger effect = lower value",0.499 (active)
same,normalized growth,"locus YIL125W, strain kgd1, stronger effect = lower value",1
same,normalized growth,"locus YIR030C, strain dcg1, stronger effect = lower value",0.903 (active)
same,normalized growth,"locus YJL095W, strain BCK1, stronger effect = lower value",0.113 (active)
same,normalized growth,"locus YJL134W, strain LCB3, stronger effect = lower value",0.909 (active)
same,normalized growth,"locus YJL168C, strain set2, stronger effect = lower value",0.983
same,normalized growth,"locus YJL187C, strain SWE1 (second series), stronger effect = lower value",0.621 (active)
same,normalized growth,"locus YJR043C, strain POL32, stronger effect = lower value",0.425 (active)
same,normalized growth,"locus YKL009W, strain mrt4, stronger effect = lower value",0.993
same,normalized growth,"locus YKL068W, stronger effect = lower value",1.01
same,normalized growth,"locus YKL085W, strain MDH1 (second series), stronger effect = lower value",0.992
same,normalized growth,"locus YKL085W, strain MDH1, stronger effect = lower value",0.992
same,normalized growth,"locus YKR001C, strain vps1, stronger effect = lower value",0.882 (active)
same,normalized growth,"locus YLR039C, strain RIC1, stronger effect = lower value",0.293 (active)
same,normalized growth,"locus YLR058C, strain SHM2, stronger effect = lower value",0.643 (active)
same,normalized growth,"locus YLR102C, strain apc9, stronger effect = lower value",1.01
same,normalized growth,"locus YLR262C, strain YPT6, stronger effect = lower value",0.616
same,normalized growth,"locus YLR268W, strain sec22, stronger effect = lower value",0.853 (active)
same,normalized growth,"locus YLR330W, strain CHS5, stronger effect = lower value",0.82 (active)
same,normalized growth,"locus YLR342W, strain FKS1 (second series), stronger effect = lower value",0.645 (active)
same,normalized growth,"locus YLR371W, strain rom2, stronger effect = lower value",0.919
same,normalized growth,"locus YLR418C, strain cdc73, stronger effect = lower value",0.673 (active)
same,normalized growth,"locus YML016C, strain PPZ1, stronger effect = lower value",0.746 (active)
same,normalized growth,"locus YML032C, strain rad52, stronger effect = lower value",0.927
same,normalized growth,"locus YML124C, strain tub3, stronger effect = lower value",0.979
same,normalized growth,"locus YMR078C, strain ctf18, stronger effect = lower value",0.973
same,normalized growth,"locus YMR223W, strain ubp8, stronger effect = lower value",0.91
same,normalized growth,[3],0.455 (active)
same,normalized growth,"locus YMR307W, strain GAS1, stronger effect = lower value",0.691
same,normalized growth,"locus YNL067W, strain RPL9B, stronger effect = lower value",0.726 (active)
same,normalized growth,"locus YNL128W, strain TEP1, stronger effect = lower value",0.816 (active)
same,normalized growth,"locus YNL233W, strain BNI4, stronger effect = lower value",0.849 (active)
same,normalized growth,"locus YNL250W, strain rad50, stronger effect = lower value",1.03
same,normalized growth,"locus YNL271C, strain bni1, stronger effect = lower value",0.997
same,normalized growth,"locus YNL298W, strain CLA4, stronger effect = lower value",0.981
same,normalized growth,"locus YNL307C, strain MCK1, stronger effect = lower value",0.899 (active)
same,normalized growth,[4],0.522 (active)
same,normalized growth,"locus YNR052C, strain pop2, stronger effect = lower value",0.927
same,normalized growth,"locus YOL012C, strain htz1",0.299
same,normalized growth,"locus YOL147C, strain pex11, stronger effect = lower value",0.936
same,normalized growth,"locus YOR061W, strain CKA2, stronger effect = lower value",0.871 (active)
same,normalized growth,"locus YOR069W, strain VPS5, stronger effect = lower value",0.858 (active)
same,normalized growth,"locus YOR136W, strain idh2, stronger effect = lower value",1.01
same,normalized growth,"locus YOR144C, strain elg1, stronger effect = lower value",0.95
same,normalized growth,"locus YOR184W, strain ser1, stronger effect = lower value",0.784 (active)
same,normalized growth,"locus YOR316C, strain cot1, stronger effect = lower value",0.999
same,normalized growth,"locus YPR119W, strain clb2, stronger effect = lower value",1.01
same,normalized growth,"locus YPR141C, strain kar3, stronger effect = lower value",1.01
same,normalized growth,"locus YPR163C, strain tif3, stronger effect = lower value",0.982
same,normalized growth,"locus YPR167C, strain met16, stronger effect = lower value",0.952
same,normalized growth,"strain wtn01, stronger effect = lower value",0.892 (active)
NC(Cc1ccc(O)c(O)c1)C(=O)O (configuration not stated),normalized growth,[1],0.997
same,normalized growth,[5],1.02
same,normalized growth,[6],0.977
same,normalized growth,"locus YDR150W, strain NUM1, stronger effect = lower value",0.955
same,normalized growth,[7],1.02
same,normalized growth,[8],1.01
same,normalized growth,[3],1.01
same,normalized growth,[9],1.01
same,normalized growth,[10],1.03
same,normalized growth,[11],1.01
same,normalized growth,[12],0.97
C[C@H](Cc1ccc(O)c(O)c1)[C@@H](C)Cc1ccc(O)c(O)c1,normalized growth,[1],0.783 (active)
same,normalized growth,[5],1.07
same,normalized growth,[6],0.811 (active)
same,normalized growth,[7],0.745 (active)
same,normalized growth,[8],0.979
same,normalized growth,[2],0.986
same,normalized growth,"locus YNL153C, strain GIM3, stronger effect = lower value",0.863
same,normalized growth,[9],0.946
same,normalized growth,[10],0.969
same,normalized growth,[11],0.966
same,normalized growth,[4],0.478 (active)
same,normalized growth,[12],0.925
same,normalized growth,"locus YPL055C, strain LGE1, stronger effect = lower value",0.77 (active)
same,normalized growth,"locus YPL241C, strain CIN2, stronger effect = lower value",0.578 (active)
